PubChem BioAssay
Unmarked numbers belong to inactive results. Activity calls are given as the source filed them.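 How the source made its calls: active means inhibition above the hit cutoff set in the earlier primary screen (cut at about 27% in these data); inactive means the rest.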

Target: Protein phosphatase methylesterase 1 (Homo sapiens) (UniProt Q9Y570)
Experiment: PME-1 inhibitor activity retest, confirmation, biochemical, fluorescence polarization, FP-Rh probe, triplicate (AID 2171);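 further: 0% = enzyme with DMSO and 100% = wells lacking PME-1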
Conditions: recombinant PME-1, FP-Rh probe fluorescence polarization; at 5.9 µM; stronger effect = higher value

Chain of Protein phosphatase methylesterase 1 (Homo sapiens) (Q9Y570 whole entry, looked up): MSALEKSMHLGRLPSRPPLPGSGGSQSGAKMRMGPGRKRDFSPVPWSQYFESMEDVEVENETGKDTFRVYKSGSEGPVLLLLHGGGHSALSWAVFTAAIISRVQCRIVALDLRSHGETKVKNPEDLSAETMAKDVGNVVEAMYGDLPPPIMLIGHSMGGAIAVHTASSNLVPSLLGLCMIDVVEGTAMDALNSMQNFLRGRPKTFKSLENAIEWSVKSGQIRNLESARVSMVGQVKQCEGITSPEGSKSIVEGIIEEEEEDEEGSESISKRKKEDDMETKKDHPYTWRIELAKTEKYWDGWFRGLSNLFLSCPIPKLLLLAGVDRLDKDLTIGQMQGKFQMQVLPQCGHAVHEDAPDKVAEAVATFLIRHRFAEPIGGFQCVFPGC

Compound | inhibition
COC(=O)N1C(=O)[C@](c2ccccc2)(C2CCCC2)N1C(=O)OC | 86.9% (active)
COc1cc(OC)c2cc(C(=O)N/N=C/c3cccc(OC)c3O)[nH]c2c1 | 39.4% (active)
O=[N+]([O-])c1cccc(-c2nc(-c3cccs3)c(-c3cccs3)[nH]2)c1 | 13%
Cc1cc(C)c(S(=O)(=O)/N=C2/C=C(Sc3ncn[nH]3)C(=O)c3ccccc32)cc1C | 17.7%
Nc1ccc2oc(-c3cc(Br)ccc3Cl)nc2c1 | 9.02%
C1=C(CCNc2ncnc3c2[nH]c2ccccc23)CCCC1 | 29.3% (active)
CN(C)S(=O)(=O)c1cccc(NC(=S)N/N=C/c2cc(Br)ccc2O)c1 | 16.8%
Cc1ccc(NC(=O)c2ccc(Nc3c([N+](=O)[O-])cc([N+](=O)[O-])cc3[N+](=O)[O-])cc2)cc1 | 30.6% (active)
COc1cccc(/C=N/NC(=O)c2cc3c(OC)ccc(OC)c3[nH]2)c1O | 32.6% (active)
O=C1OC(Nc2cc(Br)cc3cccnc23)c2ccccc21 (stereo not drawn) | 6.18%
COc1ccc(N2CCN(c3ncnc4c3[nH]c3ccccc34)CC2)cc1 | 28% (active)
COc1cccc(/C=N/NC(=O)c2[nH]c(C)c(C(=O)N/N=C/c3cccc(OC)c3O)c2C)c1O | -31.6%
COc1cc(/C=N/Nc2nc3ccccc3s2)ccc1O | 57.7% (active)
C(=N\Nc1nc2ccccc2[nH]1)/c1cccc2cccnc12 | 60.2% (active)
Fc1ccc2[nH]c3c(N4CCN(c5ccccc5)CC4)ncnc3c2c1 | 26.3% (active)
COCCn1c(N)c(C(=O)NCC2CCCO2)c2nc3ccccc3nc21 (stereo not drawn) | 15.1%
COc1cccc2c1C(=O)c1c(O)c3c(c(O)c1C2=O)C[C@](O)(C(C)=O)C[C@H]3O[C@@H]1C[C@@H](N)[C@@H](O)[C@@H](C)O1 | 40.8% (active)

Compound | inhibition
Cc1oc2c(c1C(=O)c1ccccc1)C(=O)C(=O)c1ccccc1-2 | 18.1%
COc1ccc2c(c1)[nH]c1c(N3CCN(Cc4ccc5c(c4)OCO5)CC3)ncnc12 | 14.8%
CCCn1nc([N+](=O)[O-])c(C(C#N)c2nc3ccccc3s2)c(Cl)c1=O (stereo not drawn) | 28.7% (active)
O=C1C(Cl)=C(Nc2ccc3cn[nH]c3c2)C(=O)c2ccccc21 | 31.7% (active)
CC(=O)C1C(=O)c2c(cccc2[N+](=O)[O-])C1=Nc1ccc(S(N)(=O)=O)cc1 (stereo not drawn) | 30.2% (active)
CN1CCN(c2ccc(NC(=O)c3ccc(-c4ccc(Br)cc4)o3)cc2)CC1 | 37.4% (active)
O=C1C(SCCO)=C(SCCO)C(=O)c2ccccc21 | 38.3% (active)
CCc1ccc(S(=O)(=O)/N=C2\C=C(Nc3ccc(O)cc3)C(=O)c3ccccc32)cc1 | 36.8% (active)
COc1cccc(-c2nc(NC(C)C)c3ccccc3n2)c1O | 23.6%
COc1ccc(/C=C2\CN(Cc3ccccc3)C/C(=C\c3ccc(OC)c(O)c3)C2=O)cc1O | -5.14%
CN(c1ccccc1)S(=O)(=O)c1ccc(NC(=O)c2nc(S(C)(=O)=O)ncc2Cl)cc1 | 24.2%
Cc1ccc(C(C)C)c(OCc2ccc(C(=O)N/N=C/c3ccc(O)c(O)c3)cc2)c1 | -9.52%
Cc1cccc(-n2c3nc(=O)[nH]c(=O)c-3cc3cc([N+](=O)[O-])ccc32)c1 | 50.6% (active)
CCCOc1ccc(/C=N/NC(=S)Nc2ccccc2[N+](=O)[O-])c(O)c1 | 27.9% (active)
CCCCn1c(NS(=O)(=O)c2ccccc2)c(S(=O)(=O)c2ccc(C)cc2)c2nc3ccccc3nc21 | 11.6%
O=[N+]([O-])c1ccc(-c2nc(-c3cccs3)c(-c3cccs3)[nH]2)cc1 | 21.5%
